MITF inh: inhibitors of MITF; AID 2240; TRPM1 promoter luciferase, luminescence, 24 h; 37,000 compounds, 0.28% hits; inhibition, % (concentration not given with the values); in the data active = inhibition above about 85%; inconclusive = no clear call, values can overlap the other calls; inactive = below about 68%;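 note: human melanocyte line stably carrying TRPM1 promoter luciferase reporter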
BJeLR viab HTS: BJeLR cell viability reduction; BJeLR fibroblasts viability, CellTiterGlo ATP luminescence, 48 h; HRASV12, hTERT and SV40 LT/ST transformed; viability loss activity score, % (no concentration beside the values); 30,000 compounds, 0.64% hits; AID 2275; in the data active = viability loss activity score above about 50%; inconclusive = no clear call, values can overlap the other calls; inactive = below about 35%;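 note: higher score means fewer live cells and less ATP luminescence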
Hedgehog inh: Sonic Hedgehog pathway inhibition; inhibition, % (no concentration beside the values); 22,000 compounds, 2.1% hits; AID 2313; Shh-LIGHT2 Gli-luciferase reporter, 30 h;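 active = mean inhibition across valid replicates above about 65%, limit read from the data; inconclusive = mean under the limit, yet half or more replicates past it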;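 note: pathway switched on by Shh-conditioned medium diluted 1 in 25 in low serum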
Numbers without * were called inactive; ? = inconclusive; · = no result given. The full list was thinned out, with hits kept by preference.

SMILES	MITF inh	BJeLR viab HTS	Hedgehog inh
Cc1noc(C)c1S(=O)(=O)Nc1ccc2c(c1)CC(=O)N([C@@H](C)CO)C[C@H](C)[C@@H](CN(C)C(=O)Nc1ccc(C(F)(F)F)cc1)O2	11	·	?
C/C=C(/C)C(=O)O[C@H]1C=C(CO)C(=O)[C@H](OC(=O)/C(C)=C/CO)[C@H]1C(C)C	106*	81*	46
CC1CC(C)(C)N(C(=O)c2ccccc2F)c2ccccc21 (stereo not drawn)	·	-5	·
CC(C)c1cc(C(=O)NCc2ccc(Cl)cc2)no1	·	2	·
C[C@H](CO)N1C[C@H](C)[C@H](CN(C)C(=O)Nc2ccc(F)cc2)Oc2ccc(NC(=O)Nc3ccc(F)cc3)cc2C1=O	-23	·	107*
CCOc1ccc(Br)cc1C1CC(=O)Nc2c1ccc(C)c2C (stereo not drawn)	·	-1	·
CC1=CC(C)(C)N(C(=O)Nc2ccc(C)cc2)c2ccccc21	·	3	·
O=C(NCc1ccc(Cl)cc1)c1ccc2c(=O)n(-c3ccccc3)c(=O)[nH]c2c1	·	3	·
COc1ccc(NC(=O)N(C)C[C@@H]2Oc3ccc(NS(=O)(=O)c4cn(C)cn4)cc3CC(=O)N([C@H](C)CO)C[C@H]2C)cc1	-14	·	72*
O=C(C/C(=C1/CCc2ccccc2C1=O)c1ccccc1)c1ccccc1	50	-7	103*
CN(C)CCCn1cc(C2=C(c3c[nH]c4ccccc34)C(=O)NC2=O)c2ccccc21	-13	2	32
OC(CN1CCOCC1)c1ccccc1 (stereo not drawn)	·	-3	·
O=C(NC1CCOC1=O)c1ccc(COc2ccc3ccccc3c2)o1 (stereo not drawn)	·	-5	·
C[C@@H]1CN([C@H](C)CO)C(=O)c2cccc(NC(=O)c3ccc(-c4nccs4)cc3)c2O[C@H]1CN(C)S(=O)(=O)c1ccc(Cl)cc1	8	-7	76*
CC(=C/C(=O)O)/C=C/c1ccccc1	0	-2	·
O=C1CC(c2ccccc2)Oc2ccccc21 (stereo not drawn)	-4	1	-30
CCCCCC(=O)O[C@]1(C(C)=O)CCC2C3CCC4=CC(=O)CC[C@]4(C)C3CC[C@@]21C (stereo partly drawn)	13	0	96*
N#CC1CN(CCc2ccccc2)CN(CCc2ccccc2)C1	19	-6	69*
CCSc1nnc(NC(=O)CCC(=O)OC2CCC(C)C(C)C2)s1 (stereo not drawn)	·	3	·
O=C(/C=c1\[nH]/c(=C/c2ccc(F)cc2)c(=O)[nH]c1=O)c1ccccc1	·	70*	·
Cc1ccc(NC(=O)c2ccc(Oc3ccc(C(=O)Nc4ccc(C)cc4)cc3)cc2)cc1	·	2	·
CN(CC(=O)NC1CCCC1)S(=O)(=O)c1ccc2c(c1)c(=O)n(C)c(=O)n2C	·	-1	·
C[C@H](CO)N1C[C@H](C)[C@@H](CN(C)S(=O)(=O)c2ccc(Cl)cc2)Oc2c(NC(=O)Nc3ccccc3)cccc2C1=O	-14	2	-88
C[C@@H]1CN([C@H](C)CO)C(=O)c2cc(NS(=O)(=O)c3ccccc3)ccc2O[C@H]1CN(C)Cc1ccc(Oc2ccccc2)cc1	9	2	42
CCc1ccc(NC(=S)N(CCCN2CCCC2)Cc2ccco2)cc1	·	5	·
SMILES	MITF inh	BJeLR viab HTS	Hedgehog inh
Cc1cccc(-c2nnc(SCC(=O)Nc3ccccc3F)o2)c1	88*	·	·
C[C@H](CO)N1C[C@H](C)[C@H](CN(C)S(=O)(=O)c2cccs2)Oc2c(NC(=O)C3CC3)cccc2C1=O	-6	0	85*
C/C=C(/C)C(=O)O[C@H]1[C@H](OC(=O)/C=C/c2ccccc2)[C@@]23C(CC1(C)C)[C@]1(CCC4[C@@]5(C)CC[C@H](O[C@@H]6O[C@H](C(=O)O)[C@@H](O)[C@H](O[C@@H]7O[C@H](CO)[C@H](O)[C@H](O)[C@H]7O[C@@H]7O[C@@H](C)[C@H](O)[C@@H](O)[C@H]7O[C@@H]7OC[C@](O)(CO)[C@H]7O)[C@H]6O[C@@H]6O[C@H](CO)[C@H](O)[C@H](O)[C@H]6O)C(C)(C)C5CC[C@@]4(C)[C@]1(C)C[C@H]2O)O[C@H]3O (stereo partly drawn)	90*	80*	88*
CCOc1ccc2nc(N3CCCCC3)sc2c1	·	14	·
CNC(=O)c1nnc(-c2ccccc2)o1	·	0	·
Cc1cc(C)n(-c2nc3ccccc3nc2N2CCN(S(=O)(=O)c3cccs3)CC2)n1	·	0	·
COC(=O)c1[nH]c2c(c1C)C(=O)CC(c1ccccc1)C2 (stereo not drawn)	·	60*	·
c1ccc(CN(CCN(Cc2ccccn2)Cc2ccccn2)Cc2ccccn2)nc1	88*	110*	-181
O=C1NCC2(CCN(CCc3ccccc3)CC2)O1	12	4	13
C[C@H](CO)N1C[C@H](C)[C@H](CN(C)S(=O)(=O)c2ccc(F)cc2)Oc2c(NC(=O)Nc3cccc4ccccc34)cccc2C1=O	41	-1	75*
COc1ccccc1CCNC(=O)c1cc(-c2ccccn2)nc2c(C)c(Cl)ccc12	16	·	·
NS(=O)(=O)c1ccc(CCNC(=O)c2oc(=O)c3ccccc3c2-c2ccccc2)cc1	·	4	·
CCc1ccc(-c2nc(CSCC(=O)NCc3ccccc3)c(C)o2)cc1	·	-2	·
Cc1nn(C)c(C)c1S(=O)(=O)N1CCN(c2ccccc2)CC1	·	2	·
CC(=O)N1c2ccc(S(=O)(=O)N3CCc4ccccc43)cc2CC1C (stereo not drawn)	·	6	·
CCCc1c(C(=O)OCC)[nH]c2c1C(=O)CC(c1ccccc1)C2 (stereo not drawn)	·	3	·
C[C@@H]1CN([C@H](C)CO)C(=O)Cc2cc(NS(C)(=O)=O)ccc2O[C@H]1CN(C)CC1CC1	-10	·	75*
Cc1cc(C)nc(NC(N)=NCc2ccccc2Cl)n1	·	77*	·
Cc1ccc(S(=O)(=O)N(C)C[C@H]2Oc3c(NC(=O)c4ccc(-c5nccs5)cc4)cccc3C(=O)N([C@@H](C)CO)C[C@H]2C)cc1	13	2	1
CCOC(=O)N1CCC(n2c(SCc3ccc(F)cc3Cl)nc3ccsc3c2=O)CC1	·	-6	·
CC1CCc2c(sc3nc(-c4cc5ccccc5oc4=O)[nH]c(=O)c23)C1 (stereo not drawn)	·	-3	·

Screening data as filed in PubChem BioAssay.
